The values below come from article PMC5700166.

One test deals with T1, GST-Co-NF-kB (Capsaspora owczarzaki, UniProt F1ARL5 200-546).
T1 sequence: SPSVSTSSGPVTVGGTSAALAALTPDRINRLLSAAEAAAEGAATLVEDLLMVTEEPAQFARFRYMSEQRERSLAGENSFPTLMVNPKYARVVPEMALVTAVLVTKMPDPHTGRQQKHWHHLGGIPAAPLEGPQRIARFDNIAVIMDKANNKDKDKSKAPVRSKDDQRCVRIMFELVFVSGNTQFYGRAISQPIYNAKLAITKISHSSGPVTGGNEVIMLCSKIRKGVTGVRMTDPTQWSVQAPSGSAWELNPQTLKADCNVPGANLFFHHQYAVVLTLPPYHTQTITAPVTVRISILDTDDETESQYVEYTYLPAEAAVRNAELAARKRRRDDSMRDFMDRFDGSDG
The test is described as follows: protein-binding microarray (PBM); PBM: ~300 nM protein, 6 mM HEPES pH 7.8, 80 mM KCl, 0.5 mM EDTA, 0.5 mM EGTA, 6% glycerol, 35 ng/ul poly-dIdC, 1% milk, 1 h, room temperature; Ap Aiptasia and Nv Nematostella (sea anemones) / Co Capsaspora / Aq Amphimedon (sponge) / Dm Drosophila / Hu human; RHD is the Rel homology domain; high values mean tight binding. The conditions noted are these: dsDNA, one strand shown.
“CCGATTAACATCATATTGGGAAATGATGTTAATCGGGTCTTGATTCGCTTGACGCTGCTG” yielded a binding signal of 2.03 z-score. The same measure, in the same setting: in the case of “CCGATTAACATCACGGAAAAAACTGATGTTAATCGGGTCTTGATTCGCTTGACGCTGCTG” it was 1.37 z-score. The same measure, in the same setting: next, “CCGATTAACATCACCCCGCATGCTGATGTTAATCGGGTCTTGATTCGCTTGACGCTGCTG”: 1.97 z-score; “CCGATTAACATCACGGGCAGTGGTGATGTTAATCGGGTCTTGATTCGCTTGACGCTGCTG”: 1.25 z-score; “CCGATTAACATCACCTGGTCGGGTGATGTTAATCGGGTCTTGATTCGCTTGACGCTGCTG”: 1.5 z-score. For “CCGATTAACATCAATTCCCAACCTGATGTTAATCGGGTCTTGATTCGCTTGACGCTGCTG”, the binding signal is 2.06 z-score. The same measure, in the same setting: next, “CCGATTAACATCAGGAAGGGCGGTGATGTTAATCGGGTCTTGATTCGCTTGACGCTGCTG”: 1.08 z-score; “CCGATTAACATCATGTTTGCGGGTGATGTTAATCGGGTCTTGATTCGCTTGACGCTGCTG”: 1.02 z-score.

The target in the next test is T2, GST-Dm-Relish (Drosophila melanogaster, UniProt Q94527 99-473).
T2 sequence: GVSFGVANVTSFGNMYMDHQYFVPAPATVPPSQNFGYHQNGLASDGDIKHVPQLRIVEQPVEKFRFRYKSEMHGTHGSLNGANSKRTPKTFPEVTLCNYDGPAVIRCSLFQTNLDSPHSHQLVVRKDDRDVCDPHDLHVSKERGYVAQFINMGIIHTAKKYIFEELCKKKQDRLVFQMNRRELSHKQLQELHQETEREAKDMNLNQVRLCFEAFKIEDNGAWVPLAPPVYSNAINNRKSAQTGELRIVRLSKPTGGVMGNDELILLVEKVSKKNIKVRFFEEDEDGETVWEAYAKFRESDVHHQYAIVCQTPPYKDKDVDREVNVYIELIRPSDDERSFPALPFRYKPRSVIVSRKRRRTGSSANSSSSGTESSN
The test is described as above. The following applies: dsDNA, one strand shown.
As to “CCGATTAACATCACCAGGTTAGGTGATGTTAATCGGGTCTTGATTCGCTTGACGCTGCTG”, the binding signal was 1.36 z-score.

For “CCGATTAACATCATGATATCCGGTGATGTTAATCGGGTCTTGATTCGCTTGACGCTGCTG”, the binding signal came to 1.07 z-score. On the same count and under the same terms, next, “CCGATTAACATCACCGAAATTCCTGATGTTAATCGGGTCTTGATTCGCTTGACGCTGCTG”: 1.25 z-score.

“CCGATTAACATCACGGAAAAAACTGATGTTAATCGGGTCTTGATTCGCTTGACGCTGCTG” registered a binding signal of 1.6 z-score. Still for that read-out and setting: next, “CCGATTAACATCACGTGCTTTCCTGATGTTAATCGGGTCTTGATTCGCTTGACGCTGCTG”: 2.88 z-score; “CCGATTAACATCACAGCGTGAGGTGATGTTAATCGGGTCTTGATTCGCTTGACGCTGCTG”: 1.34 z-score; “CCGATTAACATCACCTTGAACGGTGATGTTAATCGGGTCTTGATTCGCTTGACGCTGCTG”: 1.69 z-score. “CCGATTAACATCACGGGATGTACTGATGTTAATCGGGTCTTGATTCGCTTGACGCTGCTG” had a binding signal of 5.98 z-score. Still for that read-out and setting: in the case of “CCGATTAACATCAAGGAAAGTACTGATGTTAATCGGGTCTTGATTCGCTTGACGCTGCTG” it was 4.7 z-score; in that of “CCGATTAACATCACGGGCAGTGGTGATGTTAATCGGGTCTTGATTCGCTTGACGCTGCTG”, 1.02 z-score.

Turning to “CCGATTAACATCACGGAATTTTATGATGTTAATCGGGTCTTGATTCGCTTGACGCTGCTG”, the binding signal amounted to 1.2 z-score. Turning to “CCGATTAACATCACCTGGTCGGGTGATGTTAATCGGGTCTTGATTCGCTTGACGCTGCTG”, the binding signal was found to be 1.13 z-score.

“CCGATTAACATCACTCTTCTCGGTGATGTTAATCGGGTCTTGATTCGCTTGACGCTGCTG” showed a binding signal of 1.33 z-score. Same read-out and setting: in the case of “CCGATTAACATCATTTCTTACGGTGATGTTAATCGGGTCTTGATTCGCTTGACGCTGCTG” it was 1.25 z-score. Still for that read-out and setting: next, “CCGATTAACATCAGCGGAAATCCTGATGTTAATCGGGTCTTGATTCGCTTGACGCTGCTG”: 1.26 z-score; “CCGATTAACATCAGGTATTTCCATGATGTTAATCGGGTCTTGATTCGCTTGACGCTGCTG”: 2.79 z-score. For “CCGATTAACATCAGGAAATACCATGATGTTAATCGGGTCTTGATTCGCTTGACGCTGCTG”, the binding signal was found to be 3.07 z-score.

The sequence “CCGATTAACATCACGTACTTTCCTGATGTTAATCGGGTCTTGATTCGCTTGACGCTGCTG” had a binding signal of 4.78 z-score.
